Measured values as given in PubChem BioAssay (NCATS).
Several values for one entry are separate records, joined by “and”; a condition that tells them apart may be missing. Equal entries are not always repeated. Records with an inconclusive call do not appear. Activity calls are given as the source filed them. Unless noted, the call rests on the fitted dose curve.

test: Cell Viability - LYMP2-026 (AID 989; active means well fitted cell-killing curve with a large enough effect;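 further: cells exposed to compound for 24 h at 37 °C; on the % scale 0 is the no-effect control and ±100 the full control effect; nearly all actives have a fitted effect of over 50% in size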); settings: LYMP2-026 lymphoblastoid cell viability, qHTS; series mostly up to 92.2 µM
Summary of the method: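 Cells are seeded at 2500 per well and held 5 hr at 37 C. Compounds are added in concentration series for 24 hr, then CellTiter-Glo reagent is applied and luminescence read.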

| Structure (SMILES) | outcome |
| --- | --- |
| Cc1occc(=O)c1O | inactive |
| C=C(C)[C@H]1CC=C(C)C(=O)C1 | inactive |
| COS(C)(=O)=O | inactive |
| CC1=CC(=O)CC(C)(C)C1(O)/C=C/C(C)=C\C(=O)O (centres undefined) | inactive |
| C=CC(C)(O)CCC=C(C)C (centres undefined) | inactive |

test: Cell Viability - LYMP1-002 - Assay at 24 hr (AID 993; active means well fitted cell-killing curve with a large enough effect; further: on the % scale 0 is the no-effect control and ±100 the full control effect); settings: LYMP1-002 lymphoblastoid cells viability; series mostly up to 92.2 µM
Summary of the method: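 Acute toxicity is measured as concentration-dependent loss of cellular ATP in a human lymphoblastoid line (Coriell LYMP1-002) after 24 h treatment in complete medium. ATP is quantified by luciferase luminescence and AC50 derived by Hill modelling.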

| Structure (SMILES) | outcome |
| --- | --- |
| Cc1occc(=O)c1O | inactive |
| C=C(C)[C@H]1CC=C(C)C(=O)C1 | inactive |
| COS(C)(=O)=O | inactive |
| CC1=CC(=O)CC(C)(C)C1(O)/C=C/C(C)=C\C(=O)O (centres undefined) | inactive |
| C=CC(C)(O)CCC=C(C)C (centres undefined) | inactive |

test: Cell Viability - LYMP1-002 - Assay at 40 hr (AID 994; active means well fitted cell-killing curve with a large enough effect;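 further: 0% = DMSO only and full inhibition = 92 µM tetraoctylammonium bromide; nearly all actives have a fitted effect of over 60% in size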); settings: LYMP1-002 lymphoblastoid cell viability; series mostly up to 92.2 µM
Source text: NIH Chemical Genomics Center [NCGC]
NIH Molecular Libraries Screening Centers Network [MLSCN]
National Institutes of Environmental Health Sciences [NIEHS]
National Toxicology Program [NTP]
We have developed a 1536-well cell-based assay for quantitative high throughput screening (qHTS) against a number of cell lines to determine in vitro cytotoxicity of small molecules. This particular assay uses a human lymphoblastoid cell line (LYMP1-002) purchased from Coriell Institute for Medical Research.
NCGC Assay Protocol Summary:
The CellTiter-Glo luminescent cell viability assay (Promega) is a homogeneous method to measure the number of viable cells in culture. The end point readout of this assay is based on quantitation of intracellular ATP, an indicator of metabolic activity, using the luciferase reaction. Luciferase catalyzes the oxidation of beetle Luciferin to oxyluciferin and light in the presence of ATP. The luminescent signal is proportional to amount of ATP present.
Using the CellTiter-Glo luminescent cell viability assay, the amount of cellular ATP was measured in the lymphoblastoid cell line with complete culture medium following compound treatment for 40 hours. The assay was performed in opaque white Kalypsys 1536-well plates. In the screen, tetraoctylammonium bromide was used as positive control. Library compounds were measured for their ability to cause acute toxicity in the cell line, as reflected by a decrease in intracellular ATP levels, in a concentration-dependent manner. […] AC50 values were determined from concentration-response data modeled with the standard Hill equation.
qHTS protocol for CellTiter Glo lymphoblastoid cellular assay
[Step] [Parameter] [Value] [Description]
1. Reagent; 5 uL; 2500 lymphoblastoid cells/well
2. Time; 5 hr; 37 C incubation
4. Controls; 23 nL; Tetraoctylammonium bromide 6.4pM to 92 uM
5. Time; 40 hr; 37 C incubation
6. Reagent; 5 uL; CellTiter Glo reagent
7. Time; 30 min; Room Temperature
8. Detection; Luminescence; Viewlux plate reader
Keywords: cell viability, cytotoxicity, lymphoblastoid cell line, luminescence, NTPHTS, NTPHTS_NCGC, NIEHS, DSSTox, MLSMR, MLSCN, NIH Roadmap, qHTS, NCGC

| Structure (SMILES) | outcome |
| --- | --- |
| Cc1occc(=O)c1O | inactive |
| C=C(C)[C@H]1CC=C(C)C(=O)C1 | inactive |
| COS(C)(=O)=O | inactive |
| CC1=CC(=O)CC(C)(C)C1(O)/C=C/C(C)=C\C(=O)O (centres undefined) | inactive |
| C=CC(C)(O)CCC=C(C)C (centres undefined) | inactive |

test: qHTS Assay for Lipid Storage Modulators (AID 1519); settings: Drosophila S3 cells, BODIPY lipid droplet/cell ratio, laser cytometry; at 25.7 µM (top of the series); cells loaded with oleic acid; further: on the % scale 0 is the no-effect control and ±100 the full control effect
Summary of the method: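 Cells seeded at 5,000 per well were treated with compounds over a concentration series and loaded with oleic acid (400 uM, as added). Lipid droplet fluorescence (488 nm excitation, 500-530 nm channel) was read by laser-scanning cytometry and normalized to 20 uM Triacsin C.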

| Structure (SMILES) | activity change, negative = inhibition |
| --- | --- |
| CN1CCCC[C@@H]1CCN1c2ccccc2Sc2ccc(S(C)=O)cc21 (some centres undefined) | -3.11% (inactive) |
| COC(=O)C1=CO[C@@H](C)[C@H]2CN3CCc4c([nH]c5ccccc45)[C@@H]3C[C@H]12 | -0.703% (inactive) and -0.794% (inactive) |
| CC12CC[C@@H]3c4ccc(OS(=O)(=O)O)cc4CC[C@H]3C1CCC2=O (some centres undefined) | -2.17% (inactive) |
| CN(C)CC/C=C1\c2ccccc2CSc2ccccc21 | -6.7% (inactive) |
| C[C@@H]1CCC[C@H](C)N1NC(=O)c1ccc(Cl)c(S(N)(=O)=O)c1 | 1.49% (inactive) |
| CC(C)N1CCN(c2ccc(OC[C@@H]3CO[C@@](Cn4cncn4)(c4ccc(Cl)cc4Cl)O3)cc2)CC1 | -0.441% (inactive) |

same assay, conditions: Drosophila S3 cells, BODIPY lipid droplet/cell ratio, laser cytometry; at 57.5 µM (top of the series); cells loaded with oleic acid

| Structure (SMILES) | activity change, negative = inhibition |
| --- | --- |
| FC(F)(F)c1ccccc1-c1ccc2ncnc(N3CCOCC3)c2c1 | 5.7% (inactive) |
| COCCn1c(=O)c(C)nc2cnc(Nc3ccccc3)nc21 | -1.55% (inactive) |
| COc1cccc(Cn2c(=O)cnc3cnc(N4CCN(C)CC4)nc32)c1 | 5.18% (inactive) |
| C[N+](C)(C)CC(O)CC(=O)O (centres undefined) | 3.18% (inactive) |
| COc1ccc2ccc(=O)oc2c1 | 7.71% (inactive) |
| NC(Cc1c[nH]c2ccccc12)C(=O)O (centres undefined) | 9.94% (inactive) |
| COc1cc2c(cc1OC)C1Cc3ccc(OC)c(OC)c3CN1CC2 (centres undefined) | 8.32% (inactive) |
| CN1CCN(c2ccnc(-c3ccc(N(C)C)cc3)n2)CC1 | 10.5% (inactive) |
| Cc1occc(=O)c1O | 8.81% (inactive) |
| O=C(/C=C/c1ccc(O)c(O)c1)OC(Cc1ccc(O)c(O)c1)C(=O)O (centres undefined) | 6.07% (inactive) and 7.21% (inactive) |
| O=c1ccc2ccc(O)cc2o1 | 5.83% (inactive) |
| COc1ncc2nc(-c3cccs3)c(=O)n(C)c2n1 | 6% (inactive) |
| N#Cc1cccc(-c2ccc3ncnc(NCc4ccccc4)c3c2)c1 | -0.0166% (inactive) |
| O=C(Cc1cccs1)NC1C(=O)N2C(C(=O)[O-])=C(C[n+]3ccccc3)CSC12 (centres undefined) | 7.61% (inactive) |
| Oc1ccc2c(c1)OCC1(O)Cc3cc(O)c(O)cc3C21 (centres undefined) | 11.4% (inactive) |
| C=C(C)[C@H]1CC=C(C)C(=O)C1 | -4.73% (inactive) |
| CN1C(CC(=O)c2ccccc2)CCCC1CC(O)c1ccccc1 (centres undefined) | -2.13% (inactive) |
| CN(C)C(=O)c1ccc(-c2nc(N(C)C)c3ccccc3n2)cc1 | 8.51% (inactive) |
| COc1ccccc1-c1nccc(NCc2ccccc2)n1 | 1.38% (inactive) |
| CC(C)(S)[C@H](N)C(=O)O | 4.84% (inactive) |
| C=C[C@](C)(O)CCC=C(C)C | 3.04% (inactive) |
| CN1CCN(c2ncc3ncc(=O)n(-c4ccccc4)c3n2)CC1 | 4.96% (inactive) |
| COS(C)(=O)=O | 5.21% (inactive) |
| CC1=CC(=O)CC(C)(C)C1(O)/C=C/C(C)=C\C(=O)O (centres undefined) | 8.24% (inactive) and 1.12% (inactive) |
| CC1(C)SC2C(NC(=O)Cc3ccccc3)C(=O)N2C1C(=O)O (centres undefined) | 5.55% (inactive) |
| C=C(NC(=O)C(=C)NC(=O)c1csc(C2=NC3c4csc(n4)C4NC(=O)c5csc(n5)C(C(C)(O)C(C)O)NC(=O)C5CSC(=N5)C(=CC)NC(=O)C(C(C)O)NC(=O)c5csc(n5)C3(CC2)NC(=O)C(C)NC(=O)C(=C)NC(=O)C(C)NC(=O)C(C(C)CC)NC2C=Cc3c(C(C)O)cc(nc3C2O)C(=O)OC4C)n1)C(N)=O (centres undefined) | -19.2% (inactive) |
| Cc1cnc(CNc2ncnc3ccc(-c4ccccc4C(F)(F)F)cc23)cn1 | 0.934% (inactive) |
| COc1ccccc1CNc1ncnc2ccc(-c3cccc(C#N)c3)cc12 | -12.8% (inactive) |
